Here are results for 40 compounds from PubChem BioAssay (Tox21).

Records with an inconclusive call do not appear. A number with no mark means an inactive call. The call rests on the fitted dose curve; in most records, active means well fitted activation curve with a large enough effect in the repeat runs; inconclusive means weak or mixed curves; inactive means flat fitted curve, though single readings scatter.
On the % scale 0 is the no-effect control and ±100 the full control effect.

A short description of this assay: A CellTox Green Cytotoxicity Assay to monitor cytotoxicity in HEK293 cells - 8 hour (AID 1224884). Further: nearly all actives have a fitted effect of over 35% in size. Conditions: CellTox Green fluorescence; series mostly up to 76.8 µM; cytotoxicity increase: at the top concentration. The source says:
National Center for Advancing Translational Sciences [NCATS]
NIH Chemical Genomics Center [NCGC]
U.S. Environmental Protection Agency [EPA]
National Institutes of Environmental Health Sciences [NIEHS]
National Toxicology Program [NTP]
Cell-based models are critical for drug discovery. Determining the natural cytotoxic effects resulting from test compounds is an essential research activity. A CellTox Green Cytotoxicity Assay to monitor cytotoxicity in real time of continues cell culture during 40 hours of the compound treatment was used to screen Tox21 10K library compounds in Hek293 cells. CellTox Green Cytotoxicity Assay is a nonlytic, homogeneous, biofluorescent method to measure cytotoxicity in cell culture after experimental manipulation. The assay system uses a proprietary asymmetric cyanine dye that is excluded from viable cells but preferentially stains the dead cell's DNA. […] Viable cells produce no appreciable increases in fluorescence. Therefore, the fluorescence signal produced by the binding interaction with dead cell DNA is proportional to cytotoxicity.
The mixture of Hek293 cell suspension and reagents were dispensed at 600cells/6 ul/well in 1536-well tissue culture treated black solid bottom plates using a Multidrop dispenser. After the assay plates were incubated at a 37 C/5% CO2 incubator for 5 hours, 23 nL of compounds dissolved in DMSO, positive and negative controls was transferred to the assay plate by a pintool work station. The plates were incubated at 37 C for 40 hours. The fluorescence intensity were measured at 0h, 8h, 16h, 24h, 32h and 40h time points using ViewLux plate reader during compound treatment.
For `NNC(N)=O`, the “cytotoxicity increase” value was 1.83%.

Turning to `CCCCCCCC(=O)Cl`, the “cytotoxicity increase” value is -1.44%.

For `O=CCCl`, the “cytotoxicity increase” value was -9.42%.

In the case of `N[C@@H](Cc1ccc(Oc2cc(I)c(O)c(I)c2)c(I)c1)C(=O)O`, the “cytotoxicity increase” value is -1.75% [at 35.3 µM].

`CCN(CCO)CCO`: the “cytotoxicity increase” value is 1.12%.

Turning to `Cc1ccc2c(c1)C1CN(C)CCC1N2` (stereo not given), the cytotoxicity increase was -1.28% [at 15.8 µM].

For the compound `NC(=O)CS(=O)C(c1ccccc1)c1ccccc1` (stereo not given), the “cytotoxicity increase” value was -0.251% [at 35.3 µM].

For `CCc1cc(OC)c(C[C@H](C)N)cc1OC`, the “cytotoxicity increase” value was 5.6%.

In the case of `O=C(O)C(Br)(Br)Br`, the “cytotoxicity increase” value is -4.8%.

On to `C1CN2CCC1CC2`, for which the “cytotoxicity increase” value was 3.41% [at 35.3 µM].

Take `c1ccc2c(c1)CCNC2`: the “cytotoxicity increase” value was -2.95%.

For `CCCN1CCC[C@@H]2Cc3[nH]ncc3C[C@H]21`, the “cytotoxicity increase” value was 0% [at 35.3 µM].

On to `BrCCc1ccccc1`, for which the “cytotoxicity increase” value was -2.8%.

Take `CCN(CCO)CCn1c(Cc2ccccc2)nc2c1c(=O)n(C)c(=O)n2C`: the “cytotoxicity increase” value was 21.9% [at 35.3 µM].

`CN1COCN(Cc2cnc(Cl)s2)/C1=N\[N+](=O)[O-]`: the “cytotoxicity increase” value was -8.4%.

Regarding `C[C@H](CN1CCOCC1)C(C(=O)N1CCCC1)(c1ccccc1)c1ccccc1`, the “cytotoxicity increase” value was 6.01%.

For `CC1N=C(N)OC1c1ccccc1` (stereo not given), the “cytotoxicity increase” value was -16.2%.

Consider `O=C(O)c1c(Cl)ccc2cc(Cl)cnc12`, for which the “cytotoxicity increase” value is -11.1%.

For the compound `N[C@@H]1C[C@H]1c1ccccc1`, the “cytotoxicity increase” value was -13.1% [at 35.3 µM].

As for `C#CCOC(=O)/C=C(C)/C=C/CC(C)CCCC(C)C` (stereo not given), the “cytotoxicity increase” value was -0.292%.

`c1cncc([C@@H]2CCCCN2)c1`: the “cytotoxicity increase” value was 10.1%.

Turning to `CCNc1nc(NCC)nc(SC)n1`, the “cytotoxicity increase” value was -19.3%.

With `COC(=O)c1ccc(CBr)cc1`, the “cytotoxicity increase” value is 4.35%.

As for `CC(=O)CN(CC(C)=O)N=O`, the “cytotoxicity increase” value was 5.86%.

As to `CNC(=O)O/N=C(/CSC)C(C)(C)C`, the “cytotoxicity increase” value is -1.49%.

Regarding `COC[C@@H](NC(C)=O)C(=O)NCc1ccccc1`, the “cytotoxicity increase” value is -0.363% [at 35.3 µM].

As to `O=P(O)(O)CN(CP(=O)(O)O)CP(=O)(O)O`, the cytotoxicity increase was 30% [at 15.8 µM].

As to `C[C@H](N)C(=O)c1ccccc1`, the “cytotoxicity increase” value is -6.65%.

In the case of `C=CCN1CC[C@]23CCCC[C@H]2[C@H]1Cc1ccc(O)cc13`, the “cytotoxicity increase” value was -19% [at 35.3 µM].

Regarding `COc1cccc([C@@]2(O)CCCC[C@@H]2CN(C)C)c1`, the “cytotoxicity increase” value was 3.84% [at 35.3 µM].

In the case of `BrCc1ccc(Br)cc1`, the “cytotoxicity increase” value is -1.03%.

With `Cc1cccc2sc3nncn3c12`, the “cytotoxicity increase” value is -9.37%.

In the case of `CNC(=O)Oc1ccccc1C(C)C`, the “cytotoxicity increase” value is 13%.

With `CCCC(C)(COC(N)=O)COC(N)=O`, the “cytotoxicity increase” value was -8.81%.

With `CN(C)CCN(C)C`, the “cytotoxicity increase” value is -8.41%.

In the case of `CCN[C@@H](C)Cc1ccccc1`, the “cytotoxicity increase” value is -10.9%.

In the case of `NC(=O)OCCCc1ccccc1`, the “cytotoxicity increase” value is 1.02% [at 35.3 µM].

For `ClCCCCCCCl`, the “cytotoxicity increase” value was -4.97%.

Turning to `ClC1=C(Cl)C2(Cl)C(CBr)CC1(Cl)C2(Cl)Cl` (stereo not given), the “cytotoxicity increase” value is 7.8% [at 35.3 µM].

`N=C(N)[Se]`: the “cytotoxicity increase” value is -8.72%.
